In the supplement of paper PMC6411743:
± gives the standard deviation of the averaged measurements. About 6,500 targets were measured; listed, in parts, are those with the largest changes and a random draw of the rest.

Compound: Nc1ncnc2c1ncn2[C@@H]1O[C@H](COP(=O)(O)OP(=O)(O)OP(=O)(O)O)[C@@H](O)[C@H]1O [adenosine triphosphate]
Test: NP40-soluble protein abundance relative to vehicle (solubility fold change) (ratio); higher = more soluble protein in presence of ATP
Outline: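 Jurkat crude lysate prepared with a Dounce homogeniser was treated at eight concentrations spanning 0.1 to 10 mM, 10 min at room temperature then 3 min at 37 °C. Solubilisation with 0.8% NP40 and benzonase and ultracentrifugation preceded TMT labelling of the supernatant for LC-MS/MS. Fold change against the detergent-processed vehicle was determined per replicate from vsn-normalised intensities, across three independent experiments.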

Sequence of UniProt Q14146 (Q14146 whole entry): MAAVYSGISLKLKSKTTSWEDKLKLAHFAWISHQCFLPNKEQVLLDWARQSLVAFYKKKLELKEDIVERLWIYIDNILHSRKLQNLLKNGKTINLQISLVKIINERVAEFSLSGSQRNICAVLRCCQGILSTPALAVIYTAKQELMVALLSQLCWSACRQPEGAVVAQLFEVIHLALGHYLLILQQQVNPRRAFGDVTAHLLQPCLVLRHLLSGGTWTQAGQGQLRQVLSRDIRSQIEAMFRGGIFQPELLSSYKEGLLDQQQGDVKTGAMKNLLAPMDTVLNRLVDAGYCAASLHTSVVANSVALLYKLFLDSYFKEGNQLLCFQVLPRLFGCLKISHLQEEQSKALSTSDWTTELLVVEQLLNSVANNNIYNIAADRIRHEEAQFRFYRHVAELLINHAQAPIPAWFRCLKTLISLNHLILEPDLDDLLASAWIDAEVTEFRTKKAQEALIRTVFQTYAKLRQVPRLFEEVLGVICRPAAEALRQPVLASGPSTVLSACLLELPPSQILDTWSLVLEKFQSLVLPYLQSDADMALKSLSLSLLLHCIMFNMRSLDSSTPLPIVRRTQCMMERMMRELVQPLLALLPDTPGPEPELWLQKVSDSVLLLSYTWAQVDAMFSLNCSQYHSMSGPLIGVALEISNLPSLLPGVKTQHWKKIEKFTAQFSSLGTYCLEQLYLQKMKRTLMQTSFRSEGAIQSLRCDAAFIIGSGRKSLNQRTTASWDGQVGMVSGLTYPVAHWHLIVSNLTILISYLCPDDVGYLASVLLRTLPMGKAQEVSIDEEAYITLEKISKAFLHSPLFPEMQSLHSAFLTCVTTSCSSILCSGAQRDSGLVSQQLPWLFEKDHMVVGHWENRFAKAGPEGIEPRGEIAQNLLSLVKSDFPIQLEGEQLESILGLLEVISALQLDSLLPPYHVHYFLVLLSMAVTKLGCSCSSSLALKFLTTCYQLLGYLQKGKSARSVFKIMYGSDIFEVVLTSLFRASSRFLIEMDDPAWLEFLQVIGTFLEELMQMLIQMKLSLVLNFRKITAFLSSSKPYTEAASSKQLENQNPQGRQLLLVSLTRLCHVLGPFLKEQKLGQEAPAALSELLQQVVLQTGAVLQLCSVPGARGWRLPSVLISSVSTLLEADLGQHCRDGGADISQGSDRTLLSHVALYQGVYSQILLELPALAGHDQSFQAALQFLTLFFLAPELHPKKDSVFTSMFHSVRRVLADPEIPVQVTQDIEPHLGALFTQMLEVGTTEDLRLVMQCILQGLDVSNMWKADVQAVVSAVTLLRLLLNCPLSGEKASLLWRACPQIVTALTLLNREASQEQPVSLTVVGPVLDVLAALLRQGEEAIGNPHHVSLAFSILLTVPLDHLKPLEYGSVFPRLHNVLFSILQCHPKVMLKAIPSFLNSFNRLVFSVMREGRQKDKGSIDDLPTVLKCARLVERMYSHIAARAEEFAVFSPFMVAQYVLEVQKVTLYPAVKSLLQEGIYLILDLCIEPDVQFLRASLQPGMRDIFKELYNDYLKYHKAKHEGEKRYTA
Sequence of UniProt Q70Z53 (Q70Z53 whole entry): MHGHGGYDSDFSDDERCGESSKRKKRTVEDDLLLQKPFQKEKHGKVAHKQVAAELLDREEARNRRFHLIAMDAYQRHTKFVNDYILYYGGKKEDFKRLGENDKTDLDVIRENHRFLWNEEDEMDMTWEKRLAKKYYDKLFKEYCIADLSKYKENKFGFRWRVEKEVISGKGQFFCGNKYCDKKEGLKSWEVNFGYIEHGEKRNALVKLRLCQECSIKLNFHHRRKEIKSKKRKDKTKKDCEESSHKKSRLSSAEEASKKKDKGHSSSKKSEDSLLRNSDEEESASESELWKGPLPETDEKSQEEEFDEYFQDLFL
Sequence of UniProt Q3MII6 (Q3MII6 whole entry): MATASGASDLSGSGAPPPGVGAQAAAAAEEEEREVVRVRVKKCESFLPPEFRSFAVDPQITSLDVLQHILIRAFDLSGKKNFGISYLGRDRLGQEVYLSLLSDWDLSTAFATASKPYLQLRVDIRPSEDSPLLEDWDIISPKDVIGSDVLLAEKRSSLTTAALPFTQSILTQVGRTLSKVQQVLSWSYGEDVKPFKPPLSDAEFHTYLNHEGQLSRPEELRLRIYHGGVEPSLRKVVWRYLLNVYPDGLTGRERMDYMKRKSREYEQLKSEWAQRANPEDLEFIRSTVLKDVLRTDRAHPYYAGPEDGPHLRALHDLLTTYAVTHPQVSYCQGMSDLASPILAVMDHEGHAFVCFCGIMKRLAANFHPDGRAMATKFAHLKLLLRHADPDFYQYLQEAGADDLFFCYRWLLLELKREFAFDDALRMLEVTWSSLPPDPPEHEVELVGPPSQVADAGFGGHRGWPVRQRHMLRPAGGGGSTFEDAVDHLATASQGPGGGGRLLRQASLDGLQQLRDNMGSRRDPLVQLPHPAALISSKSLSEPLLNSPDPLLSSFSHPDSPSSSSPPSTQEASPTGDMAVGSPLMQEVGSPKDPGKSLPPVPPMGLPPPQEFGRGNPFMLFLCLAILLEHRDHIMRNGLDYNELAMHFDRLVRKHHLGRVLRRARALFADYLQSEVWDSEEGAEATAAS
Sequence of UniProt Q8IY18 (Q8IY18 whole entry): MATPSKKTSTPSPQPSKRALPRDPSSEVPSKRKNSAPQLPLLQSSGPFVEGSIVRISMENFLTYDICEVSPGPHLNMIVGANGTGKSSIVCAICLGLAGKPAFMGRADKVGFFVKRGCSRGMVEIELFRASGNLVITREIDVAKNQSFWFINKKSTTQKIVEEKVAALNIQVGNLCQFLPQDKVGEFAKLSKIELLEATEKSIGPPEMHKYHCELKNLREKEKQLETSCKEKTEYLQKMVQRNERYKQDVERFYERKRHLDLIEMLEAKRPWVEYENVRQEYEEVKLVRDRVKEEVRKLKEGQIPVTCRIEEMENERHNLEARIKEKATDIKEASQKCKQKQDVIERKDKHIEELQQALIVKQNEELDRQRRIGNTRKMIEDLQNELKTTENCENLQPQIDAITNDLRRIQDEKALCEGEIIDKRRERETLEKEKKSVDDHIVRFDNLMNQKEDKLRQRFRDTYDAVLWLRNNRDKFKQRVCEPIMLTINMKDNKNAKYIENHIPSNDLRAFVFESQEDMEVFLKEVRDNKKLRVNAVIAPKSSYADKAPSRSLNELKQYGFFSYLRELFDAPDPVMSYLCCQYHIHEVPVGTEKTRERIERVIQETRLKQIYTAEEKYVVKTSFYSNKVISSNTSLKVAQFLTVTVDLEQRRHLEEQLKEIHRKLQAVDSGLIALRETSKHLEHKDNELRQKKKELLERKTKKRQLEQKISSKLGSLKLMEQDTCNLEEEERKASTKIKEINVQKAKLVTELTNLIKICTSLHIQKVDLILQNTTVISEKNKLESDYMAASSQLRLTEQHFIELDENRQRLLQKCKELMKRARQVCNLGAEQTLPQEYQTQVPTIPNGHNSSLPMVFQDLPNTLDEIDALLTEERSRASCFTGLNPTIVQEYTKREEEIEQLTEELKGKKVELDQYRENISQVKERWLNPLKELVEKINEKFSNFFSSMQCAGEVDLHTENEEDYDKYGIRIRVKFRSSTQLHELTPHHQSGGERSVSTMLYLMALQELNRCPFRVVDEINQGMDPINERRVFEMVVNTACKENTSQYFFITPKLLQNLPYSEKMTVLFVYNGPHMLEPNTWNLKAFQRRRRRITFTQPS
Sequence of UniProt Q13057 (Q13057 whole entry): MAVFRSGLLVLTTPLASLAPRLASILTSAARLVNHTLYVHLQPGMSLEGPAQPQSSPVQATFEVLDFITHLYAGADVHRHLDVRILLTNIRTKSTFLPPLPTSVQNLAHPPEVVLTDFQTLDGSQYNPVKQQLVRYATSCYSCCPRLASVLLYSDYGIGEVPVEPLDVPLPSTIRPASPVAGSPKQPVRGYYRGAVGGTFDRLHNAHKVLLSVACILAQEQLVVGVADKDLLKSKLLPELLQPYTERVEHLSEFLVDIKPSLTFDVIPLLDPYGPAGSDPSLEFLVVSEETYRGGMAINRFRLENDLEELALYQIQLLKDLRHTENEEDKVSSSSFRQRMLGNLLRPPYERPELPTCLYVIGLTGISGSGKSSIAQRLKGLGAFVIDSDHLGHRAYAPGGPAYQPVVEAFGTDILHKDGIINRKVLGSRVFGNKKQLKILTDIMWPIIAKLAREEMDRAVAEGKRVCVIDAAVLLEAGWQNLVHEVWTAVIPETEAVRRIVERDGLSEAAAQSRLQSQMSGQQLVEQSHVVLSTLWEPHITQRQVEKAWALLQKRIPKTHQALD
Sequence of UniProt Q2T9J0 (Q2T9J0 whole entry): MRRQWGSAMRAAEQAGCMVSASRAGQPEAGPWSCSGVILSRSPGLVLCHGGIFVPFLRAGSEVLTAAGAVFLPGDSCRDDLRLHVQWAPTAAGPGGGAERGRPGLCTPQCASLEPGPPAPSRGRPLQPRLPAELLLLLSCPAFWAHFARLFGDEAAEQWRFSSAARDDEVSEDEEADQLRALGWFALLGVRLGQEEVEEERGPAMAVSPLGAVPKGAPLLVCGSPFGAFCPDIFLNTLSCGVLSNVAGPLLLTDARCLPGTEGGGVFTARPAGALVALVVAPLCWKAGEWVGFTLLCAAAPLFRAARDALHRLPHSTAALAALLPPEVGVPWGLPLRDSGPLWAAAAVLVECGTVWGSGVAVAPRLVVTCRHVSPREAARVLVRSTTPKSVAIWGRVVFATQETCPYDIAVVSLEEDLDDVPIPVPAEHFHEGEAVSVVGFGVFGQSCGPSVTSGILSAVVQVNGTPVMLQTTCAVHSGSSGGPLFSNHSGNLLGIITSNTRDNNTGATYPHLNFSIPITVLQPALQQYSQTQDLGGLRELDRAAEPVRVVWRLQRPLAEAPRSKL
Sequence of UniProt Q13795 (Q13795 whole entry): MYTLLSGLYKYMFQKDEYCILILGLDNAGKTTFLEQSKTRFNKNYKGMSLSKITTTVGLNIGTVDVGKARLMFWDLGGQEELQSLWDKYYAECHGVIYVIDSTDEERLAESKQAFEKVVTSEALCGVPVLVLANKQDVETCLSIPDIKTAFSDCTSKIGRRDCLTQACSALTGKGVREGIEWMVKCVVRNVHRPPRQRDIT

Target	NP40-soluble protein abundance (concentration: 1mM)	NP40-soluble protein abundance (concentration: 2mM)	NP40-soluble protein abundance (concentration: 4mM)	NP40-soluble protein abundance (concentration: 6mM)	NP40-soluble protein abundance (concentration: 8mM)	NP40-soluble protein abundance (concentration: 10mM)
UniProt Q8NCU8-2	0.876 ± 0.17	0.822 ± 0.086	0.826 ± 0.14	0.769 ± 0.068	0.883 ± 0.12	0.752 ± 0.038
UniProt Q7L590|Q7L590-2|Q5T670	1.01 ± 0.11	1.07 ± 0.059	1.13 ± 0.044	1.01 ± 0.057	1.11 ± 0.12	1.14 ± 0.12
TBC1D25 (UniProt Q3MII6)	0.982 ± 0.059	1.04 ± 0.11	1.05 ± 0.16	0.962 ± 0.095	1.01 ± 0.14	1 ± 0.15
UniProt Q6NW34|Q6NW34-2	0.863 ± 0.078	0.831 ± 0.11	0.792 ± 0.15	0.892 ± 0.11	0.84 ± 0.14	0.785 ± 0.21
UniProt Q86W42|Q86W42-2	1.59 ± 0.18	1.69 ± 0.05	2 ± 0.087	2.16 ± 0.071	2.47 ± 0.094	2.55 ± 0.19
FAM117B (UniProt Q6P1L5)	0.945 ± 0.048	0.984 ± 0.061	0.97 ± 0.039	0.978 ± 0.042	0.952 ± 0.069	0.946 ± 0.032
UniProt Q86X95	0.964 ± 0.013	0.935 ± 0.061	0.9643 ± 0.008	0.949 ± 0.026	0.935 ± 0.0096	0.913 ± 0.02
UniProt Q13057|Q13057-2	1.01 ± 0.061	1.02 ± 0.072	1.02 ± 0.086	0.962 ± 0.094	1.04 ± 0.095	1.02 ± 0.075
SMC5 (UniProt Q8IY18)	1.02 ± 0.026	1.02 ± 0.013	1.02 ± 0.02	1.04 ± 0.02	1.04 ± 0.016	1.04 ± 0.017
URB2 (UniProt Q14146)	1.21 ± 0.1	1.36 ± 0.15	1.61 ± 0.058	1.68 ± 0.11	2.04 ± 0.16	2.19 ± 0.46
TYSND1 (UniProt Q2T9J0)	0.977 ± 0.047	0.983 ± 0.058	0.995 ± 0.042	0.947 ± 0.013	0.974 ± 0.032	0.96 ± 0.076
UniProt Q5T200|Q5T200-2	1.04 ± 0.057	1.1 ± 0.056	1.15 ± 0.077	1.22 ± 0.094	1.21 ± 0.086	1.29 ± 0.093
UniProt Q13795|Q13795-3	0.95 ± 0.024	0.961 ± 0.015	0.932 ± 0.025	0.962 ± 0.046	0.9416 ± 0.0073	0.945 ± 0.039
MDC1 (UniProt Q14676)	1.45 ± 0.11	1.57 ± 0.11	1.74 ± 0.13	1.89 ± 0.18	1.88 ± 0.13	1.99 ± 0.15
UniProt Q70Z53	0.931 ± 0.015	0.927 ± 0.028	0.919 ± 0.011	0.922 ± 0.066	0.933 ± 0.058	0.936 ± 0.013
